Compounds with a hit are over-represented: about 21% of the library has one in this group of screens.
CHX counter – Cycloheximide Counterscreen for Small Molecule Inhibitors of Shiga Toxin; cell reporter, cycloheximide protein synthesis inhibition counterscreen; max response, %; actives 12% (n = 300,000); AID 2314, 2010; in the data active means max response mostly above about 13%, no sharp cut-off; inactive means mostly below about 14%; further: read at 38.3 µM for the half of the compounds with a filed dose; 0% is about no effect
Pf growth 48h – Primary qHTS for delayed death inhibitors of the malarial parasite plastid, 48 hour incubation; P. falciparum luciferase growth in erythrocytes, 48 h; Potency, µM (series often up to 28.7 µM), for the others: top-dose activity change, negative = inhibition, actives largely listed as inhibitors; actives 5.9% (n = 310,000); AID 504832, 2011; further: potency means the concentration at half of the fitted maximal effect; on the % scale 0 is the no-effect control and ±100 the full control effect
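In quantitative HTS format, infected erythrocytes bearing luciferase-reporter parasites were treated for a single generation at 37 C. Luminescence after adding detection reagent served as the growth measure.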
Pf growth 96h – Primary qHTS for delayed death inhibitors of the malarial parasite plastid, 96 hour incubation | P. falciparum luciferase reporter growth, 96 h | Potency, µM (doses to about 28.7 µM), for the others: at the top dose activity change, negative = inhibition, usual class: inhibitors | actives 6.9% (n = 320,000); further: potency means the concentration at half of the fitted maximal effect; on the % scale 0 is the no-effect control and ±100 the full control effect
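Erythrocytes infected with luciferase-expressing P. falciparum were dispensed at 2% hematocrit and 0.05% parasitemia (final), then incubated with compounds 96 hours at 37 C in 5% CO2. Luminescence after detection reagent addition reported growth.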
Shiga toxin inh – A qHTS for Small Molecule Inhibitors of Shiga Toxin; Vero cells, Shiga toxin protein synthesis inhibition reporter; inhibition, % at 38.7 µM; actives 9.2% (n = 290,000); AID 2315, 2010; in the data active means inhibition mostly above about 28%, no sharp cut-off; inactive means mostly below about 43%; further: 0% is about no effect
* = called active by the depositor; ? = inconclusive; / = no result shown. Unless noted, the call rests on the fitted dose curve; in most records, active means well fitted inhibition curve with a large enough effect; inconclusive means small, poorly fitted or top-dose-only effect, or another doubt; inactive means no such curve, though single readings can be large or run the other way.

SMILES | CHX counter | Pf growth 48h | Pf growth 96h | Shiga toxin inh
Oc1ccc(Nc2nc(-c3ccc(O)cc3)cs2)cc1 | 54* | -50% | -23% | 80*
COc1ccc(OC)c(NC(=O)C(=O)c2cn(CC(=O)N3CCCC3)c3ccccc23)c1 | -1 | 9.3µM* | 4.7µM* | -2
O=C(NCCC1=CCCCC1)c1cc2ccccc2oc1=O | 19* | 26% | 39% | 67*
COc1ccc(NC(=S)NC(NC(=O)c2ccccc2Cl)C(Cl)(Cl)Cl)c([N+](=O)[O-])c1 (stereo not drawn) | -3 | / | 3.7µM* | 17
Cc1cccc(NC(=O)CN(C)S(=O)(=O)c2ccc3c(c2)n(C)c(=O)c(=O)n3C)c1C | -9 | -10% | ? | 1
Cc1ccc(S(=O)(=O)Nc2ccc3c(c2)OCCO3)cc1C | 63* | 49% | 142% | 92*
CCOc1ccc(NC(=O)COC(=O)CCC(=O)c2cccs2)cc1 | / | 6% | -16% | /
O=C(CSc1nnc(COc2ccccc2Cl)o1)NC(=O)NC1CCCC1 | 9 | 30% | 12µM* | -3
Cc1csc(C(=O)NN)c1N(C)C | 32* | 2% | 1% | 74*
O=C(NCCN1CCOCC1)c1ccc(-c2ccccc2)cc1 | 25* | 29% | 35% | 38
Clc1ccccc1-c1ncc(-c2ccccc2)o1 | 26* | 139% | 134% | /
COc1ccc(/C=N/NS(=O)(=O)c2ccc(C)cc2)cc1OC(=O)c1ccccc1 | -1 | 18% | 17% | -2
O=C(NNc1ccccc1[N+](=O)[O-])Nc1ccc(Cl)c(Cl)c1 | 17 | -5% | ? | 16*
Cc1onc(-c2ccccc2)c1C(=O)OCC(=O)NC(=O)c1ccccc1 | / | ? | 24% | /
CCOC(=O)c1c(NC(=O)C2COc3ccccc3O2)sc(C)c1C (stereo not drawn) | -2 | 5.9µM* | 7% | -2
Cn1c(=O)[nH]c(=O)c2c1nc(NC1CCCC1)n2Cc1ccccc1 | -2 | -5% | 2% | /
CCNc1nc(SCCOc2ccc(Br)cc2)nc(N(C)C)n1 | -6 | -20% | ? | -3
Cn1ccnc1SCC(=O)c1ccc(OC(F)F)cc1 | 33* | 118% | 99% | 78*
Cc1ccc(-c2nc(CS(=O)CC(=O)NCc3ccc4c(c3)OCO4)c(C)o2)cc1 (stereo not drawn) | 4 | 3% | 28% | -7
Cc1ccc(NCc2nc3ccccc3n2CCOc2ccccc2)cc1 | 76* | -41% | ? | 121*
O=C(Cc1cccs1)N1CCN(S(=O)(=O)c2cc(Cl)ccc2Cl)CC1 | / | ? | 5% | /
Cc1nc(C)c(-c2csc(Nc3ccc(O)cc3C)n2)s1 | 1 | ? | ? | -7
CC(=O)Nc1ccc(NC(=O)/C(Cl)=C/c2ccccc2)cc1 | 47* | 55% | 21% | 157*
NS(=O)(=O)c1ccc2nc(NC(=O)c3ccc4ncsc4c3)sc2c1 | 9.3* | 131% | 15% | 33
NC1=C(O)C(=O)C(c2ccccc2)O1 (stereo not drawn) | 11 | 18% | 3% | -4
SMILES | CHX counter | Pf growth 48h | Pf growth 96h | Shiga toxin inh
COCC(C)N1CCC(Oc2ccc(C(=O)N3CCCC3)cc2)CC1 (stereo not drawn) | 1 | -11% | 31% | 10
CC(C)[C@H](NC(=O)[C@H](CC(=O)O)NC(=O)CNC(=O)[C@@H](N)CCCN=C(N)N)C(=O)O | -4 | / | / | 4
C=CCn1c(SCCOc2ccc(OC)cc2)nnc1C(C)NC(=O)c1ccc(OC)cc1 (stereo not drawn) | 4 | / | 6.6µM* | 8
CCCCNC(=O)CS(=O)Cc1nc(-c2ccc(C)cc2)oc1C (stereo not drawn) | -2 | / | -16% | -18
Cc1cccc(C(=O)N2CCC(=O)N([C@H](COCc3cccc(C(F)(F)F)c3)Cc3ccccc3)CC2)c1 | -5 | / | / | -5
Cc1ccnc(NC(=O)Cc2ccc(-c3ccccc3)cc2)c1 | 72* | 8% | 255% | 80*
Cc1ccc(NC(=O)Cc2ccc([N+](=O)[O-])cc2)c(Br)c1 | 17 | -15% | -17% | 28
CCOc1ccccc1-c1nnc(SCC(=O)NC2(C#N)CCCC2)o1 | / | ? | 9.3µM* | /
CC1Cc2cc(/C(O)=C3/C(=O)C(=O)N(CCN4CCOCC4)C3c3ccc([N+](=O)[O-])cc3)ccc2O1 (stereo not drawn) | 15* | 24% | 9.3µM* | 27
